Source: PubChem BioAssay (NCI)
The panel holds about 79,000 compounds, 15% with a hit somewhere; the sample as a whole holds those more often. Active and inactive are the calls of the source. No stated cut-off is given here; in the data, active means growth inhibition above about 70%; inactive means the rest.

How the values were obtained:
[1] = NCI Yeast Anticancer Drug Screen. Data for the rad50 strain (AID 155);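 further: 0% = growth of vehicle-only cultures of the same strain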; conditions: S. cerevisiae rad50 strain growth inhibition; at 50.0 µM; hits give high values
Procedure, shortened: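 Yeast carrying a defined DNA repair defect were exposed to test compounds, and growth was compared with vehicle-treated controls to give percent inhibition.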

[2] = NCI Yeast Anticancer Drug Screen. Data for the mec2-1 strain (AID 157); conditions: S. cerevisiae mec2-1 strain, at 50.0 µM, hits give high values
Procedure, shortened: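 Cells of the genetically defined mec2-1 yeast strain are incubated with test compound. Inhibition of growth is calculated against vehicle-treated controls.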

[3] = NCI Yeast Anticancer Drug Screen. Data for the sgs1 mgt1 strain (AID 161);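 further: 0% = growth of cultures given vehicle only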; conditions: S. cerevisiae sgs1 mgt1 strain, at 50.0 µM, hits give high values
Procedure, shortened: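 Mutant yeast exposed to compound; growth scored against vehicle-only wells.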

[4] = NCI Yeast Anticancer Drug Screen. Data for the cln2 rad14 strain (AID 165);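 further: 0% = growth equal to vehicle treated cultures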; conditions: S. cerevisiae cln2 rad14 strain, at 50.0 µM, hits give high values
Procedure, shortened: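 The screen exposed genetically defined yeast (cln2 rad14) to test compounds and scored growth inhibition relative to vehicle-treated controls.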

[5] = NCI Yeast Anticancer Drug Screen. Data for the bub3 strain (AID 167); conditions: S. cerevisiae bub3 mutant strain, at 50.0 µM, hits give high values
Procedure, shortened: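 Compounds were applied to a genetically altered yeast strain carrying a cell-cycle control defect. Growth inhibition was scored against vehicle-treated controls.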

[6] = NCI Yeast Anticancer Drug Screen. Data for the mlh1 rad18 strain (AID 175); conditions: S. cerevisiae mlh1 rad18 strain growth inhibition; at 50.0 µM; hits give high values
Procedure, shortened: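 Compound-treated yeast growth, normalised to vehicle controls. Strain bears defined DNA repair mutations.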

Measured: growth inhibition

O=C(CSc1nnc(Cc2ccccc2)o1)Nc1ccccc1
inactive: [1] -28.1% | [2] 0.05% | [3] -38.6% | [4] -13.3% | [5] -35.5% | [6] -27.1%

O=c1c2[nH]cnc2n(-c2ccccc2)c(=S)n1-c1ccccc1
inactive: [1] 6.5% | [2] 1.8% | [3] -26.1% | [4] -6.55% | [5] -26.9% | [6] 13.8%

CC1(C)OC2C(CO)OC(n3cnc4c(=S)nc(N)[nH]c43)C2O1 (stereo unspecified)
inactive: [1] 18.6% | [2] 12.8% | [3] 2.5% | [4] -24.1% | [5] 12.5% | [6] 21.7%

O=C(CC(=O)N1N=C(N(c2ccccc2)c2ccccc2)CC1c1ccccc1)Nc1ccccc1 (stereo unspecified)
inactive: [1] 17.1% | [2] 6.4% | [3] -2.1% | [4] 8.3% | [5] -0.35% | [6] 0.1%

O=C(c1ccc(Cl)cc1)C1C(c2ccccc2)C1[N+](=O)[O-] (stereo unspecified)
inactive: [1] 11.2% | [2] -11.2% | [3] -3.2% | [4] -28.9% | [5] 16.4% | [6] 31%

Cc1c(O)cc(O)c(C)c1C
inactive: [1] -0.3% | [2] -23.3% | [3] -8.6% | [4] -2% | [5] 9.8% | [6] -8.65%

Nc1c(S(=O)(=O)O)cc(Br)c2c1C(=O)c1ccccc1C2=O
inactive: [1] 54.5% | [2] 15.8% | [3] 38.7% | [4] 38% | [5] 45.8% | [6] 56.4%

Cc1c(C)c2cc(Br)ccc2[nH]c1=O
inactive: [1] 18.9% | [2] -6.2% | [3] -10.2% | [4] 6.45% | [5] 6.7% | [6] 2.45%

COc1cc(O)c(O)cc1C(C)(C)C
inactive: [1] 35.9% | [2] 24.6% | [3] 45.4% | [4] -11.7% | [5] 36.5% | [6] -1.25%

CCCCCCCCOc1ccc(Cl)cc1
inactive: [1] -2.95% | [2] -11.8% | [3] -5.35% | [4] -35.2% | [5] -21.6% | [6] -28.9%

NCC(=O)NC1CCCCC1
inactive: [1] 30.6% | [2] 1.85% | [3] -8.45% | [4] 25.4% | [5] -3.65% | [6] 5.3%

O=C(O)C(Cc1ccc(O)cc1)NC(=O)C(CSC(c1ccccc1)(c1ccccc1)c1ccccc1)NC(c1ccccc1)(c1ccccc1)c1ccccc1 (stereo unspecified)
inactive: [1] 3.75% | [2] 30.9% | [3] 11.5% | [4] -2.35% | [5] -4.55% | [6] 23%

N#Cc1c[nH]n2ccnc12
inactive: [1] -16.7% | [2] -20.4% | [3] -23.4% | [4] -21.7% | [5] -4.1% | [6] -17.1%

O=c1[nH]c2ccccc2nc1/C=C(\O)c1ccc([N+](=O)[O-])cc1
inactive: [1] 1.55% | [2] -10.6% | [3] -21.6% | [4] 25.7% | [5] -22.4% | [6] 1.6%

O=C1C=CC[C@H](/C=C/c2ccccc2)O1
inactive: [1] 21.6% | [2] 31.8% | [3] 28.6% | [4] 24.4% | [5] 33.5% | [6] 48.9%

CCc1ccc2[nH]c(C(=O)O)cc2c1
inactive: [1] -15.4% | [2] -18.4% | [3] -1.75% | [4] -11.8% | [5] -21.6% | [6] 4.45%

CCN(CC)c1ccc(C(C#N)(c2ccc(N(CC)Cc3cccc(S(=O)(=O)O)c3)cc2)c2ccc(N(CC)Cc3cccc(S(=O)(=O)O)c3)cc2)cc1
inactive: [1] -1% | [2] 8.15% | [3] 4.55% | [4] -7.7% | [5] -7.45% | [6] 29.6%

CS(=O)(=O)OCC1NC(=O)C(COS(C)(=O)=O)NC1=O (stereo unspecified)
inactive: [1] -10.4% | [2] 2.8% | [3] -3.15% | [4] 2% | [5] -0.65% | [6] 3.7%

COC(=O)c1cc(C(=O)OC)cc([N+](=O)[O-])c1
inactive: [1] -6.4% | [2] -21.9% | [3] 8.75% | [4] 20.4% | [5] -38.5% | [6] 0.05%

COC(=O)C1=C(C(=O)OC)C2CCC1O2
inactive: [1] -0.5% | [2] -6% | [3] -0.4% | [4] -11.7% | [5] 8.35% | [6] -17.6%

C=C(C)C(O)C(O)C(=C)C (stereo unspecified)
inactive: [1] -6.35% | [2] -17.8% | [3] -15.6% | [4] -1.7% | [5] 12.9% | [6] -4%

Cc1cc2c(=O)c3ccccc3[nH]c2c(C(=O)O)c1C
inactive: [1] 5.35% | [2] 0.85% | [3] 8.25% | [4] 10.2% | [5] -14.7% | [6] 38.2%

C/C1=C/C2=CC(C)C[C@@H]2C(=O)[C@]2(C)C(=O)CC(C)(C)[C@H]2CC1=O (stereo partly specified)
inactive: [1] 5.5% | [2] -8.6% | [3] 22.4% | [4] 5% | [5] -13.6% | [6] -87.3%

CCOC(C)=N
inactive: [1] 3.1% | [2] -29.4% | [3] 7.3% | [4] -6.85% | [5] -9.7% | [6] 3.35%

C/C=C/C(=O)OCCCCCCCCCCCC
inactive: [1] -41.1% | [2] -39% | [3] -18.8% | [4] -16.8% | [5] -15.6% | [6] -39.8%

O=C(Nc1ccccc1Cl)c1ccc(Cl)cc1
inactive: [1] 4.75% | [2] 14.9% | [3] 8.05% | [4] -16.2% | [5] 29.1% | [6] -4.75%

O=C(CBr)Nc1ccccc1[N+](=O)[O-]
inactive: [1] 8.3% | [2] -1.35% | [3] 5.8% | [4] 0.4% | [5] 6.05% | [6] -5.4%

CCOC(=O)C1CCC(=O)C(CC)=C1C (stereo unspecified)
inactive: [1] -6.8% | [2] -40.3% | [3] 8.5% | [4] -1.85% | [5] -6.5% | [6] -6.5%

CC(C)CC(NC(=O)C(C)NC(=O)C(NC(=O)OCc1ccccc1)C(C)O)C(=O)NC(CC(C)C)C(=O)NCC(=O)NN (stereo unspecified)
inactive: [1] 12.1% | [2] 1.9% | [3] 0.05% | [4] -0.3% | [5] -5.1% | [6] -15.6%

Cc1ccc(C(C)(CCC(=O)O)c2ccc(C)o2)o1
inactive: [1] 36.2% | [2] 12.2% | [3] 7.35% | [4] 45.2% | [5] 8.5% | [6] 25.4%

COC(=O)C(c1ccccc1)C(CBr)(OC)c1ccccc1 (stereo unspecified)
inactive: [1] 18.8% | [2] 8.85% | [3] 12.5% | [4] 15.8% | [5] 13.6% | [6] 27.1%

Oc1cccnc1CN1CCOCC1
inactive: [1] -3.55% | [2] -14.3% | [3] -12.6% | [4] 8.8% | [5] -6.15% | [6] 6.95%

O=C(c1ccc(F)cc1)C1CCC1
inactive: [1] 16.3% | [2] -22.7% | [3] 16.6% | [4] 18.1% | [5] 18.6% | [6] 22.1%

O=CNc1ccc(F)c(F)c1
inactive: [1] -16.8% | [2] -16.4% | [3] -6.95% | [4] -5.35% | [5] -7.2% | [6] -10.1%

CCCC(=O)Nc1ccccc1OC
inactive: [1] 12.8% | [2] 12.7% | [3] 9.2% | [4] 11.9% | [5] 24.4% | [6] -0.75%

Cc1ccc(SC(C)/C=C/NNC2=NC(c3ccccc3)C(c3ccccc3)=NN2)cc1 (stereo unspecified)
inactive: [1] 35.2% | [2] 10.2% | [3] 6.05% | [4] 30.4% | [5] 13.7% | [6] 24.1%
